Where “and” joins values, the source holds several entries; their conditions need not be identical. Identical values can stand only once. Records with an inconclusive call do not appear. Where a call stands in place of a potency, no number is given. A number with no mark means an inactive call. Calls of active or inactive are those of the source. The call rests on the fitted dose curve; in most records, active means well fitted curve in the direction sought with a large enough effect in the repeat runs; inconclusive means weak or mixed curves; inactive means no such curve, though single readings can be large; an effect the other way counts as inactive or inconclusive.
Legend:
[1] = target: Cytochrome P450 2C19 (Homo sapiens) (UniProt P33261); experiment: Cytochrome P450 Family 2 Subfamily C Member 19 (CYP2C19) small molecule antagonists: luciferase reporter qHTS assay (AID 1671197); further: nearly all actives have a fitted effect of over 65% in size; on activity change, negative = inhibition: series mostly up to about 120 µM
Summary of the method: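 Relative luminescence units recorded 20 min after the detection reagent stopped a 1 h, 37C CYP2C19 reaction on proluciferin substrate, which was started by NADPH regeneration following 10 min room-temperature compound preincubation; ketoconazole positive control.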

[2] = target: Cytochrome P450 2C9 (Homo sapiens) (UniProt P11712); experiment: Cytochrome P450 Family 2 Subfamily C Member 9 (CYP2C9) small molecule antagonists: luciferase reporter qHTS assay (AID 1671198); further: nearly all actives have a fitted effect of over 50% in size; on activity change, negative = inhibition: series mostly up to about 120 µM
Summary of the method: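 Enzyme-substrate mix preincubated with compound 10 min at room temperature; reaction started with NADPH regeneration solution, 1 h 37C. Luminescent luciferin product read after 20 min detection reagent.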

[3] = target: Cytochrome P450 1A2 (Homo sapiens) (UniProt P05177); experiment: Cytochrome P450 Family 1 Subfamily A Member 2 (CYP1A2) small molecule antagonists: luciferase reporter qHTS assay (AID 1671199); further: nearly all actives have a fitted effect of over 50% in size; on activity change, negative = inhibition: series mostly up to about 120 µM
Summary of the method: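 Enzymatic CYP1A2 assay, human, luminescent: 10 min compound–enzyme–substrate preincubation, 1 h NADPH-dependent turnover, 20 min detection step, room temperature throughout. Reduced light indicates lower CYP1A2 activity.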

[4] = target: Cytochrome P450 3A4 (Homo sapiens) (UniProt P08684); experiment: Cytochrome P450 Family 3 Subfamily A Member 4 (CYP3A4) small molecule antagonists: luciferase reporter qHTS assay (AID 1671201); further: nearly all actives have a fitted effect of over 50% in size; on activity change, negative = inhibition: series mostly up to about 120 µM
Summary of the method: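 P450-Glo CYP3A4 luminescent assay: compounds preincubated 10 min at room temperature with enzyme and proluciferin substrate, NADPH regeneration added, 1 h room-temperature reaction, stopped with luciferin detection reagent; luminescence read after 20 min. Ketoconazole positive control.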

[5] = target: Voltage-gated inwardly rectifying potassium channel KCNH2 (Homo sapiens) (UniProt Q12809); experiment: Human Ether-a-go-go-Related Gene (hERG) channel small molecule antagonists: fluorescence cell-based qHTS assay (AID 1671200); further: nearly all actives have a fitted effect of over 50% in size;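 on activity change, negative = inhibition: hERG-expressing U2OS cells given a thallium stimulus after FluxOR II dye loading; series mostly up to about 77 µM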
Summary of the method: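 hERG-U2OS cells plated overnight at 37 C, loaded with FluxOR II dye 1 h at RT in dark; after 10 min, thallium stimulus added. Fluorescence (480/540 nm) read kinetically for 2 min at 1 s intervals.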
Potency means the concentration at half of the fitted maximal effect.

Sequence of Cytochrome P450 2C9 (Homo sapiens) (P11712 whole entry, looked up): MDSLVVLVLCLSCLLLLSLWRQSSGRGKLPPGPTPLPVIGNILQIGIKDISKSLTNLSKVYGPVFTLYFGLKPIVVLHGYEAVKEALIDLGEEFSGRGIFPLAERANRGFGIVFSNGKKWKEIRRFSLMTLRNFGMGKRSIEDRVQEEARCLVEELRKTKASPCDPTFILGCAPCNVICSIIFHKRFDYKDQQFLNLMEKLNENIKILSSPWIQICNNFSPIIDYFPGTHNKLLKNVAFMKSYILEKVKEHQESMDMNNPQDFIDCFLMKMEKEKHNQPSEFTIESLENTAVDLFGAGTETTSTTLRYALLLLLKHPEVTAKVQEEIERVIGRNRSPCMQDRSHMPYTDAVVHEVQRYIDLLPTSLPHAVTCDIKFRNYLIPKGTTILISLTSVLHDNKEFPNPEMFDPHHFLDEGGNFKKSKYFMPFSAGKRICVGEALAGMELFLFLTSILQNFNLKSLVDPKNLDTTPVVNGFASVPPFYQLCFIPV
Sequence of Cytochrome P450 2C19 (Homo sapiens) (P33261 whole entry, looked up): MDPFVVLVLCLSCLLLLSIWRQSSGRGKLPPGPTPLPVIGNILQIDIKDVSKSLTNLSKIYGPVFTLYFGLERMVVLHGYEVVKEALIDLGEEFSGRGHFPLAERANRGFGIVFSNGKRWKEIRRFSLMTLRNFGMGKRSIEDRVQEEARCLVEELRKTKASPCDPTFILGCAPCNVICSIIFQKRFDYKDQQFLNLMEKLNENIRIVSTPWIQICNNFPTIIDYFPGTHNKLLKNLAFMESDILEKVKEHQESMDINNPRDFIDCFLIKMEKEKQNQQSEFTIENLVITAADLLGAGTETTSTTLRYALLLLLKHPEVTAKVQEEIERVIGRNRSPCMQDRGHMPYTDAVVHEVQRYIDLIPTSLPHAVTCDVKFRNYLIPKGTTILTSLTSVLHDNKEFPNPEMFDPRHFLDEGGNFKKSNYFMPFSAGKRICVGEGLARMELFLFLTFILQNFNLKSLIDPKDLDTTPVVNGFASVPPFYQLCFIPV
Sequence of Voltage-gated inwardly rectifying potassium channel KCNH2 (Homo sapiens) (Q12809 whole entry, looked up): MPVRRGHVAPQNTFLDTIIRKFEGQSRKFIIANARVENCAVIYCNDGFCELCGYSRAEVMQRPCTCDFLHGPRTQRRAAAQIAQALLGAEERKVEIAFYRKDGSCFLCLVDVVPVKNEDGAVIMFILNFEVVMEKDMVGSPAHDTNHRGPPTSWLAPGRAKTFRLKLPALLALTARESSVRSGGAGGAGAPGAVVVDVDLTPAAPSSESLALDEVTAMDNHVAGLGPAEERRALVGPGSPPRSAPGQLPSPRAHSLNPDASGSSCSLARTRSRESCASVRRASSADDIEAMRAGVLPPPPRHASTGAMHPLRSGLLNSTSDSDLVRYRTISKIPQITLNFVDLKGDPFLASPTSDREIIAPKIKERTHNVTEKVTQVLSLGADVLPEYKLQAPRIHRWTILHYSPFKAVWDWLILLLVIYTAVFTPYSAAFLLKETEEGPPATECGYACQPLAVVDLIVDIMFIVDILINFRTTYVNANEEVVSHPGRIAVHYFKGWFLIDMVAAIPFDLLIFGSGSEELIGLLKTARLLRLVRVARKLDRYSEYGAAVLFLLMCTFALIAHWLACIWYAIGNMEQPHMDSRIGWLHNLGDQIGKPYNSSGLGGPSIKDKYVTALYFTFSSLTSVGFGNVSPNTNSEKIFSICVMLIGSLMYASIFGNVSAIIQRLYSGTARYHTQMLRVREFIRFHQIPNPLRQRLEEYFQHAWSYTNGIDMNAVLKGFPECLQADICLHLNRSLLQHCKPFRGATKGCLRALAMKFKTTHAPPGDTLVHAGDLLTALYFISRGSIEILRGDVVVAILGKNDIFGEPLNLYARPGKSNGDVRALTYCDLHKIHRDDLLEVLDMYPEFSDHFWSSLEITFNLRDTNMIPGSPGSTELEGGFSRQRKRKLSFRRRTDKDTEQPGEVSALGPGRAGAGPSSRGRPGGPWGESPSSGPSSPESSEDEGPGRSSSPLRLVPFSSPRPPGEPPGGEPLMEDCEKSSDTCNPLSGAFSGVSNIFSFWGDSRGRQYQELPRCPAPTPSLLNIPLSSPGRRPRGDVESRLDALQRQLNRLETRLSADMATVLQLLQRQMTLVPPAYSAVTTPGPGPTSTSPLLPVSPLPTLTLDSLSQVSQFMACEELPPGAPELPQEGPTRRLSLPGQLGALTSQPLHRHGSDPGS
Sequence of Cytochrome P450 3A4 (Homo sapiens) (P08684 whole entry, looked up): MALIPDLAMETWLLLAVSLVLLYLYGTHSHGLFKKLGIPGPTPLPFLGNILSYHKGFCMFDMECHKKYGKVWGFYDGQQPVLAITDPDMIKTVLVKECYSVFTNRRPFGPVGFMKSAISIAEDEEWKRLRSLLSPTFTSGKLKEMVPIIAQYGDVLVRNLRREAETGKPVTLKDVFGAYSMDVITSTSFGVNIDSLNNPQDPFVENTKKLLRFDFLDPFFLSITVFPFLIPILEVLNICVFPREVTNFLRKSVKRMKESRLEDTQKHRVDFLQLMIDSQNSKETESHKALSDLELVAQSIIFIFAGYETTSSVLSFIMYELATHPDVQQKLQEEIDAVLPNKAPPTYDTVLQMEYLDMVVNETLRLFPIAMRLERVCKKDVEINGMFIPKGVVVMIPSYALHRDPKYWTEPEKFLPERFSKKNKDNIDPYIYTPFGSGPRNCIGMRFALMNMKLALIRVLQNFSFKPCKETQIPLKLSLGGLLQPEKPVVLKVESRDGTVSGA
Sequence of Cytochrome P450 1A2 (Homo sapiens) (P05177 whole entry, looked up): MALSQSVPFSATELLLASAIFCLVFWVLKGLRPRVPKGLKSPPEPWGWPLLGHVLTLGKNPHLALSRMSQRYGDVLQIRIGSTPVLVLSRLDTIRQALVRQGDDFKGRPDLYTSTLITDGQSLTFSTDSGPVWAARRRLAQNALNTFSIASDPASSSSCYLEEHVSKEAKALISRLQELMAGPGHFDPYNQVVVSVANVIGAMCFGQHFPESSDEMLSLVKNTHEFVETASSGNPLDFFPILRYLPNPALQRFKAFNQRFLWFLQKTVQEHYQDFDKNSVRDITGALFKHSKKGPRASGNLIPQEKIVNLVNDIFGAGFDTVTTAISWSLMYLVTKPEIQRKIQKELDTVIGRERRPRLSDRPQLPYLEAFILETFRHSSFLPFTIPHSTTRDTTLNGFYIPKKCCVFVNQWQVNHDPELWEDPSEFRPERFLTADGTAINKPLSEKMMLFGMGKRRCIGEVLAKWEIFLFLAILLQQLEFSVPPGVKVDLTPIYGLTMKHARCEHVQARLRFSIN

How did the Potency [1] turn out when `CCCN(CCC)c1c([N+](=O)[O-])cc(C(F)(F)F)c(N)c1[N+](=O)[O-]` was run?
Its Potency is 2 µM (active).

And the Potency [2]?
The Potency was 20 µM (active).

And the Potency [3]?
The Potency was 2 µM (active).

And the Potency [4]?
The Potency was 12.6 µM (active).

Which Potency [1] does the source give for `CCCCCCCC(=O)[O-].CCCCCCCC(=O)[O-].[Zn+2]` here?
The Potency was “inactive”.

What about the Potency [2] of the same compound?
The Potency was “inactive”.

And the Potency [5]?
Its Potency is “inactive”.

And the Potency [4]?
The Potency was “inactive”.

With `CCCC(C)c1ccccc1O` (stereo unspecified) as the compound, how does the Potency [1] read?
Its Potency is “inactive”.

And the Potency [2]?
The Potency was 35.6 µM (active).

What about the Potency [5] of the same compound?
Its Potency is “inactive”.

What about the Potency [4] of the same compound?
The Potency was “inactive”.

How did the Potency [1] turn out when `CCCC(c1cc(C(C)(C)C)c(O)cc1C)c1cc(C(C)(C)C)c(O)cc1C` was run?
The Potency was 9.05 µM (active).

What about the Potency [2] of the same compound?
Its Potency is 3.6 µM (active).

What about the Potency [5] of the same compound?
The Potency was “inactive”.

And the Potency [4]?
The Potency was 5.09 µM (active).

Which results are given for `Oc1ccc(C2(c3ccc(O)cc3)CC3CC2C2CCCC32)cc1` (stereo unspecified)?
Potency [1]: 30.5 µM (active); Potency [2]: 38.4 µM (active); Potency [5]: inactive; Potency [4]: 38.4 µM (active)

Which Potency [1] does the source give for `N=C1N=C(N)c2ccccc21` here?
The Potency was “inactive”.

What about the Potency [2] of the same compound?
The Potency was “inactive”.

What about the Potency [5] of the same compound?
The Potency was “inactive”.

And the Potency [4]?
The Potency was “inactive”.

What does the source list for `OC1(c2ccc(Cl)c(C(F)(F)F)c2)CCN(CCCC(c2ccc(F)cc2)c2ccc(F)cc2)CC1`?
Potency [1]: 15.5 µM (active); Potency [2]: 8.71 µM (active); Potency [5]: 239 nM (active); Potency [4]: inactive

Which Potency [1] does the source give for `C=C(C)C(=O)OCC(O)COc1ccc(C(C)(C)c2ccc(OCC(O)COC(=O)C(=C)C)cc2)cc1` (stereo unspecified) here?
The Potency was 7.1 µM (active).

What about the Potency [2] of the same compound?
Its Potency is 3.99 µM (active).

What about the Potency [5] of the same compound?
Its Potency is “inactive”.

And the Potency [4]?
The Potency was “inactive”.

`Clc1ccc2n[nH]nc2c1` was tested. Which Potency [1] did it give?
The Potency was “inactive”.

What about the Potency [2] of the same compound?
The Potency was “inactive”.

And the Potency [5]?
Its Potency is “inactive”.

What about the Potency [4] of the same compound?
Its Potency is “inactive”.

How did the Potency [1] turn out when `Clc1ccccc1C(c1ccccc1)(c1ccccc1)n1ccnc1` was run?
The Potency was 3.99 µM (active) and 2.45 µM (active).

What about the Potency [2] of the same compound?
The Potency was 1.12 µM (active) and 1.1 µM (active).

And the Potency [5]?
The Potency was 19.5 µM (active) and 16.9 µM (active).

`CCCCCCCCNC(C)C(O)c1ccc(SC(C)C)cc1` (stereo unspecified) was tested. Which Potency [1] did it give?
The Potency was 19.5 µM (active).

What about the Potency [2] of the same compound?
Its Potency is 30.9 µM (active).

What about the Potency [5] of the same compound?
Its Potency is 268 nM (active).

What about the Potency [4] of the same compound?
The Potency was “inactive”.

How did the Potency [1] turn out when `Cc1c(C)c2c(c(C)c1OC(=O)CCC(=O)O)CC[C@@](C)(CCC[C@H](C)CCC[C@H](C)CCCC(C)C)O2` was run?
The Potency was “inactive”.

And the Potency [2]?
Its Potency is “inactive”.

And the Potency [5]?
Its Potency is “inactive”.

Which results are given for `CSc1cnc(C)cn1`?
Potency [1]: inactive; Potency [2]: inactive; Potency [5]: inactive; Potency [4]: inactive

With `C=CC(=O)OCC(CO)(COCC(COC(=O)C=C)(COC(=O)C=C)COC(=O)C=C)COC(=O)C=C` as the compound, how does the Potency [1] read?
Its Potency is 7.87 µM (active).

What about the Potency [2] of the same compound?
Its Potency is 7.02 µM (active).

What about the Potency [3] of the same compound?
The Potency was “inactive”.

What about the Potency [4] of the same compound?
The Potency was 0.395 µM (active).

Which results are given for `O=c1cc(-c2ccc(O)cc2)oc2cc(O)cc(O)c12`?
Potency [1]: 32.1 µM (active) and 39.9 µM (active); Potency [2]: 36.1 µM (active) and 39.9 µM (active); Potency [5]: inactive

How did the Potency [1] turn out when `CCN(CC)CCCC(C)Nc1c2ccc(Cl)cc2nc2ccc(OC)cc12` (stereo unspecified) was run?
Its Potency is “inactive”.

And the Potency [2]?
Its Potency is “inactive”.

And the Potency [5]?
The Potency was “inactive”.

And the Potency [4]?
The Potency was “inactive”.

For `O=C(OC[C@H]1O[C@@H](OC(=O)c2cc(O)c(O)c(OC(=O)c3cc(O)c(O)c(O)c3)c2)[C@H](OC(=O)c2cc(O)c(O)c(OC(=O)c3cc(O)c(O)c(O)c3)c2)[C@@H](OC(=O)c2cc(O)c(O)c(OC(=O)c3cc(O)c(O)c(O)c3)c2)[C@@H]1OC(=O)c1cc(O)c(O)c(OC(=O)c2cc(O)c(O)c(O)c2)c1)c1cc(O)c(O)c(OC(=O)c2cc(O)c(O)c(O)c2)c1`, which Potency [1] is on record?
The Potency was “inactive”.

What about the Potency [2] of the same compound?
Its Potency is 21.5 µM (active).

What about the activity change, negative = inhibition [5] of the same compound?
Its activity change, negative = inhibition is 1.88% [at 15.8 µM].

And the activity change, negative = inhibition [4]?
Its activity change, negative = inhibition is -11% [at 23.6 µM].

What does the source list for `CCCCCCCCCCCCc1ccc(O)cc1`?
Potency [1]: 1.59 µM (active); Potency [2]: 6.33 µM (active); Potency [3]: 22.4 µM (active); Potency [4]: 35.6 µM (active)

How did the Potency [1] turn out when `C=CC(=O)OCC(CO)(COC(=O)C=C)COC(=O)C=C` was run?
The Potency was 25.3 µM (active) and 22.4 µM (active).

What about the Potency [2] of the same compound?
The Potency was 11.3 µM (active) and 11.2 µM (active).

What about the Potency [5] of the same compound?
Its Potency is “inactive”.

What about the Potency [4] of the same compound?
The Potency was 1.01 µM (active) and 1.12 µM (active).

What does the source list for `NC(=O)CC[C@@H]1NC(=O)[C@H](Cc2ccccc2)NC(=O)[C@H](Cc2ccc(O)cc2)NC(=O)CCSSC[C@@H](C(=O)N2CCC[C@H]2C(=O)N[C@@H](CCCN=C(N)N)C(=O)NCC(N)=O)NC(=O)[C@H](CC(N)=O)NC1=O`?
Potency [1]: inactive; Potency [2]: inactive; Potency [5]: inactive; Potency [4]: inactive

How did the Potency [1] turn out when `CCC(Cl)C(Cl)C(Cl)CC(Cl)C(Cl)C(C)Cl` (stereo unspecified) was run?
The Potency was 1.26 µM (active).

What about the Potency [2] of the same compound?
Its Potency is 7.96 µM (active).

And the Potency [3]?
Its Potency is 35.6 µM (active).

What about the Potency [4] of the same compound?
Its Potency is “inactive”.

Which results are given for `C[C@@H](NCCCc1cccc(C(F)(F)F)c1)c1cccc2ccccc12`?
Potency [1]: 8.71 µM (active); Potency [2]: inactive; Potency [5]: 10700 nM (active)

For `Clc1ccc2cc3ccccc3cc2c1`, which Potency [1] is on record?
The Potency was 79.6 µM (active).

And the Potency [3]?
Its Potency is 1.59 µM (active).

What about the Potency [5] of the same compound?
The Potency was “inactive”.

And the Potency [4]?
The Potency was “inactive”.

Which Potency [1] does the source give for `O=C1CCCCCN1SSN1CCCCCC1=O` here?
The Potency was 35.6 µM (active).

What about the Potency [5] of the same compound?
Its Potency is “inactive”.

And the Potency [4]?
The Potency was “inactive”.

— PubChem BioAssay (Tox21)
